Measured values: PubChem BioAssay (EPA / NIEHS)
Values joined by “and” are separate entries in the source; they are usually repeats but may differ in a detail not shown here. Identical values can stand only once. Results filed as inconclusive are left out. Some compounds were tested as several samples or in several runs, with calls that do not always agree. Active and inactive are the calls of the source. Rule for the calls, unless noted: active = hit-call score of the fitted dose curve at least 0.9, where 1 is the maximum; inactive = score below 0.9.

Legend:
[1] = read-out: Monocyte Chemoattractant Protein-1 (MCP1), CCL2 (gene 6347); test: BSK_SAg_MCP1: BioMAP Diversity Plus: SAg Assay for Monocyte Chemoattractant Protein-1 (MCP1) Biomarker Activity (AID 2283090); details: primary human HUVEC with PBMC; actives raise or lower the signal
How it was run: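 Values derive from bidirectional fitting of ELISA-measured MCP1 against DMSO controls. Readings were taken 24 h after dosing human vascular endothelial cells co-cultured with peripheral blood mononuclear cells under superantigen stimulation.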

[2] = read-out: E-selectin (Homo sapiens) (UniProt P16581); test: BSK_SAg_Eselectin: BioMAP Diversity Plus: SAg Assay for Eselectin Biomarker Activity (AID 2283091); details: primary human HUVEC with PBMC; actives raise or lower the signal
How it was run: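 HUVEC co-cultured with PBMC, compound dosed then read at 24 h; E-selectin measured by ELISA. Activity fitted bidirectionally against DMSO as negative control and baseline.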

[3] = read-out: Monokine induced gamma interferon (MIG), CXCL9 (gene 4283); test: BSK_SAg_MIG: BioMAP Diversity Plus: SAg Assay for Monokine induced gamma interferon (MIG) Biomarker Activity (AID 2283092); details: primary human HUVEC with PBMC; actives raise or lower the signal
How it was run: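 Endothelial cells and PBMC were co-cultured, exposed to test chemicals, and sampled 24 h later. MIG was measured by ELISA, and responses were fitted in both directions relative to DMSO.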

[4] = BSK_SAg_PBMCCytotoxicity: PBMC Cytotoxicity Assessment in the BioMAP Diversity Plus: SAg Assay (AID 2283093); details: primary human HUVEC with PBMC;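 note: PBMC viability measured as Alamar Blue reduction fluorescence at 546/580 nm; fitted both ways against DMSO so a hit may be loss or gain of signal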;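 for AC50: PBMC superantigen activated with SEB plus TSST-1 one hour after compound addition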
How it was run: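 Alamar Blue reduction (6 h, 546/580 nm) reports PBMC cytotoxicity after 90 h superantigen activation (SEB, TSST-1; 20 ng/mL final each) with 1 h compound pre-treatment. Gain or loss of signal fitted versus DMSO.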

[5] = read-out: Interleukin-8 (IL8), CXCL8 (gene 3576); test: BSK_SAg_IL8: BioMAP Diversity Plus: SAg Assay for Interleukin-8 (IL8) Biomarker Activity (AID 2283094); details: primary human HUVEC with PBMC; actives raise or lower the signal
How it was run: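 Primary human endothelial cells with PBMC, exposed 24 h; IL-8 determined by ELISA, analysed bidirectionally relative to DMSO.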

[6] = BSK_SAg_Proliferation: Cell Proliferation Assessment in the BioMAP Diversity Plus: SAg Assay (AID 2283095); details: primary human HUVEC with PBMC;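 note: relative cell number as total protein by SRB absorbance in sub-confluent culture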
How it was run: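 A human primary co-culture of umbilical vein endothelium and blood mononuclear cells receives compound; relative cell number is quantified at 96 h by SRB staining and 560 nm absorbance, with DMSO-referenced bidirectional curve fitting.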

[7] = BSK_SAg_SRB: Viability Assessment in the BioMAP Diversity Plus: SAg Assay (AID 2283096); details: primary human HUVEC with PBMC;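 note: cells read one day after compound addition; hits may be either gain or loss of signal compared with DMSO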
How it was run: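 This overt-cytotoxicity endpoint quantifies protein in human endothelial/PBMC co-cultures at 24 h using SRB absorbance (560 nm) after trichloroacetic acid fixation. Values reflect signal change from the DMSO negative control, fitted bidirectionally.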

[8] = target: human CYP19A1, CYP19A1 (gene 1588) (UniProt P11511); test: NVS_ADME_hCYP19A1: NovaScreen (NVS) CYP450-related Enzyme Activity (ADME) Assay for human CYP19A1 (AID 2283098; active = hit-call score of the fitted dose curve at least 0.9, where 1 is the maximum;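 note: potency for inhibitors seen as loss of fluorescent enzyme signal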)
Chain of human CYP19A1, CYP19A1 (gene 1588) (P11511 whole entry, looked up): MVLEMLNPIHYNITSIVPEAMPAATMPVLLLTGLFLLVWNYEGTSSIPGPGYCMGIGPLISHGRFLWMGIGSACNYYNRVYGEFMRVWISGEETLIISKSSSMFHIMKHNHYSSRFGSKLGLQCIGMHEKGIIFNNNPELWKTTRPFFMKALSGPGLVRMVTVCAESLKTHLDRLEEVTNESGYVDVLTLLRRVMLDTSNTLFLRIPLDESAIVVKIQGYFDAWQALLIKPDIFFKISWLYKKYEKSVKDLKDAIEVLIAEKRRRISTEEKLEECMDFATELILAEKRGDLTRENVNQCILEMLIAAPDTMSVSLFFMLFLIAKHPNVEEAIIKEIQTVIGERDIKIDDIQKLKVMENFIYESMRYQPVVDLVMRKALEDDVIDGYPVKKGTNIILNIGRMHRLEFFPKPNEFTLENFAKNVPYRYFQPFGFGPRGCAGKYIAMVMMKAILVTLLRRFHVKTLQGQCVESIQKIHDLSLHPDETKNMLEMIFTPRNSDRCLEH
How it was run: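 Compounds were first screened at 10 uM in duplicate against purified enzyme, with a fluorogenic substrate and fluorescence intensity detection after 0.5 h. Inhibition appears as reduced signal against acetonitrile control.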

[9] = target: human CYP4F12, CYP4F12 (gene 66002) (UniProt Q9HCS2); test: NVS_ADME_hCYP4F12: NovaScreen (NVS) CYP450-related Enzyme Activity (ADME) Assay for human CYP4F12 (AID 2283111; active = hit-call score of the fitted dose curve at least 0.9, where 1 is the maximum)
Chain of human CYP4F12, CYP4F12 (gene 66002) (Q9HCS2 whole entry, looked up): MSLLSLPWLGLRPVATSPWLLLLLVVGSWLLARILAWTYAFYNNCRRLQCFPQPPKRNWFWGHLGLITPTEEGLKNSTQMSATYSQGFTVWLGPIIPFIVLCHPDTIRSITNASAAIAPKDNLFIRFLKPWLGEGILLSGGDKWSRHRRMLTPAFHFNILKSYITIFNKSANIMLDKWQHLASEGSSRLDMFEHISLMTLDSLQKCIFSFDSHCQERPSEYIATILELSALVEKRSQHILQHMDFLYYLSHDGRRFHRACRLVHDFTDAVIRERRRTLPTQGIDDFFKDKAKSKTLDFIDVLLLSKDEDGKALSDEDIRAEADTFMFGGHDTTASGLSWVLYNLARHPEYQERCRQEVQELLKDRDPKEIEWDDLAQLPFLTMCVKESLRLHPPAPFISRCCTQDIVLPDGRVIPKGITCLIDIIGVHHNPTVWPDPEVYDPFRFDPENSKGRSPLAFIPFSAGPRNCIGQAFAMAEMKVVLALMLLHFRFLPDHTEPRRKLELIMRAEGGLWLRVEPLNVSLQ
How it was run: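 Recombinant enzyme with a fluorescent substrate, signal read at 0.5 h post-dose; activity loss analysed relative to acetonitrile. Compounds first run in duplicate at 10 uM, with follow-up concentration-response testing of actives.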

[10] = target: human CYP2C9, CYP2C9 (gene 1559) (UniProt P11712); test: NVS_ADME_hCYP2C9: NovaScreen (NVS) CYP450-related Enzyme Activity (ADME) Assay for human CYP2C9 (AID 2283108; active = hit-call score of the fitted dose curve at least 0.9, where 1 is the maximum)
Chain of human CYP2C9, CYP2C9 (gene 1559) (P11712 whole entry, looked up): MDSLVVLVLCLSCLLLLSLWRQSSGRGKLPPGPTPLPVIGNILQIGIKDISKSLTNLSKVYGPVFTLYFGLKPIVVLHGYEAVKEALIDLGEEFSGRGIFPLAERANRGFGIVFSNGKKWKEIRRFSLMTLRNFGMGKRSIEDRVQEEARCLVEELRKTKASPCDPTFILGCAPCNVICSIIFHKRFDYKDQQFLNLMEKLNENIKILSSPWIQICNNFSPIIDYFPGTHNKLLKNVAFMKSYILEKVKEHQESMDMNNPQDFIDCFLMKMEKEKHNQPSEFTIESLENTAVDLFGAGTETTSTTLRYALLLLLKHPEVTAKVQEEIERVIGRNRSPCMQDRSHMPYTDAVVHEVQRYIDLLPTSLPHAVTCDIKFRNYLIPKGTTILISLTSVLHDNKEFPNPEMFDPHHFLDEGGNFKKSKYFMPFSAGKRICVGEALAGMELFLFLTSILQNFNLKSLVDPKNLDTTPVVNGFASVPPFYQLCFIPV
How it was run: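 Cell-free assay of recombinant human CYP2C9 produced in Sf9 cells, with enzyme activity read by fluorescence intensity 0.75 h after compound addition. Loss of signal versus an acetonitrile negative control indicates inhibition. Primary screen used 10 uM in duplicate; actives were retested in concentration series.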

[11] = target: Cytochrome P450 2C19 (Homo sapiens) (UniProt P33261); test: NVS_ADME_hCYP2C19: NovaScreen (NVS) CYP450-related Enzyme Activity (ADME) Assay for human CYP2C19 (AID 2283113; active = hit-call score of the fitted dose curve at least 0.9, where 1 is the maximum;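 for AC50: potency for inhibition seen as loss of fluorescent signal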)
How it was run: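 Cell-free assay of recombinant human CYP2C19 expressed in insect cells, with a fluorogenic substrate; fluorescence intensity read 1 hour after dosing. Loss of signal relative to acetonitrile negative control indicates inhibition. Primary screen at 10 uM in duplicate, then concentration series.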

[12] = target: human CYP2B6, CYP2B6 (gene 1555) (UniProt P20813); test: NVS_ADME_hCYP2B6: NovaScreen (NVS) CYP450-related Enzyme Activity (ADME) Assay for human CYP2B6 (AID 2283101; active = hit-call score of the fitted dose curve at least 0.9, where 1 is the maximum)
Chain of human CYP2B6, CYP2B6 (gene 1555) (P20813 whole entry, looked up): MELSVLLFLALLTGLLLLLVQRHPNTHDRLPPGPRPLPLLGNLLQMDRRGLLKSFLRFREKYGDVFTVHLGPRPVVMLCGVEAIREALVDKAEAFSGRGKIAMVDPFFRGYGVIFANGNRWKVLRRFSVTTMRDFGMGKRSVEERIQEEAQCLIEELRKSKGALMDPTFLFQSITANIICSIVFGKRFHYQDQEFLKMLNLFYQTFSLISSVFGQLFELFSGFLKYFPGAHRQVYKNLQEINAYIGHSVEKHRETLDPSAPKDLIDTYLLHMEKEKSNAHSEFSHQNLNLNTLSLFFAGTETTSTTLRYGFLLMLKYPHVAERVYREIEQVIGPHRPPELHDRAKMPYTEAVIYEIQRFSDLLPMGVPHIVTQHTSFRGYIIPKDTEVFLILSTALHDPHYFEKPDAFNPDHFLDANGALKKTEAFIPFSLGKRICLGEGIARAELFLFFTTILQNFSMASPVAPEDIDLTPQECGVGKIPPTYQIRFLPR
How it was run: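 Cell-free recombinant enzyme assay with a fluorogenic substrate; fluorescence intensity read 1 hour after dosing. Loss of signal relative to acetonitrile negative control indicates inhibition. Primary screen run in duplicate at 10 uM, actives then tested in concentration series.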

[13] = target: human CYP1A2, CYP1A2 (gene 1544) (UniProt P05177); test: NVS_ADME_hCYP1A2: NovaScreen (NVS) CYP450-related Enzyme Activity (ADME) Assay for human CYP1A2 (AID 2283102; active = hit-call score of the fitted dose curve at least 0.9, where 1 is the maximum;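 note: potency for inhibition since loss of fluorescence marks reduced CYP1A2 activity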)
Chain of human CYP1A2, CYP1A2 (gene 1544) (P05177 whole entry, looked up): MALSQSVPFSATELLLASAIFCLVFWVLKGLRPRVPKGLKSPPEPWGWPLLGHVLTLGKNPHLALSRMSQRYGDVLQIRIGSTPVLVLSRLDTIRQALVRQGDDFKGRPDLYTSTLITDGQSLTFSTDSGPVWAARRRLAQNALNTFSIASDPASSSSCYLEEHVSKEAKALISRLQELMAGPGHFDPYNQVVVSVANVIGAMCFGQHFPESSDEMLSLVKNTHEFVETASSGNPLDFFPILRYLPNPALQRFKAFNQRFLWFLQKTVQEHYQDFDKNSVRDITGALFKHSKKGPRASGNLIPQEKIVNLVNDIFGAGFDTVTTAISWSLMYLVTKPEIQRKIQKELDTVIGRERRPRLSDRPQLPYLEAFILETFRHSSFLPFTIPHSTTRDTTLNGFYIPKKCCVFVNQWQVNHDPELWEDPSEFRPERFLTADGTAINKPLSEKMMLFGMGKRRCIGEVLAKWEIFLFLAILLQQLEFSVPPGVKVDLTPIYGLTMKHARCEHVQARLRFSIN
How it was run: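 Cell-free recombinant human CYP1A2 expressed in insect cells, with fluorogenic substrate; fluorescence intensity read 0.5 h after dosing. Loss of signal relative to acetonitrile baseline scored. Primary screen in duplicate at 10 uM; actives retested in concentration series.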

[14] = target: rat CYP2A2, Cyp2a2 (gene 24895) (UniProt P15149); test: NVS_ADME_rCYP2A2: NovaScreen (NVS) CYP450-related Enzyme Activity (ADME) Assay for rat CYP2A2 (AID 2283116; active = hit-call score of the fitted dose curve at least 0.9, where 1 is the maximum)
Chain of rat CYP2A2, Cyp2a2 (gene 24895) (P15149 whole entry, looked up): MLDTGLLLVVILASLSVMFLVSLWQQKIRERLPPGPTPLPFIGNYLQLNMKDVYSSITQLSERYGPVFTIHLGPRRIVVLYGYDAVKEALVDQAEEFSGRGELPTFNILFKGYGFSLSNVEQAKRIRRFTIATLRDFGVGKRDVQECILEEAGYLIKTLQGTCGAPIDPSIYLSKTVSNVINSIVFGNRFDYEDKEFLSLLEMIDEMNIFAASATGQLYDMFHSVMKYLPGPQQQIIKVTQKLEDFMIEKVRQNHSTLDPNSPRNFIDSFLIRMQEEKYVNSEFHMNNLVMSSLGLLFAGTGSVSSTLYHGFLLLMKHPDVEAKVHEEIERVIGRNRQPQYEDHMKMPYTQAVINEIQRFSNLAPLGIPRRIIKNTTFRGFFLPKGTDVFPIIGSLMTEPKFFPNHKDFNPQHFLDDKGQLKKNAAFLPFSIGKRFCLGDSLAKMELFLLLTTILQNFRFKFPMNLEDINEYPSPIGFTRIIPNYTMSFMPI
How it was run: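 Compounds first tested in duplicate at 10 uM, then in singleton concentration series up to 20 uM when over threshold. Activity of the recombinant enzyme read by fluorescence at 0.2 h, normalised to acetonitrile vehicle.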

rat CYP2B1, gene 24300 = test: NVS_ADME_rCYP2B1: NovaScreen (NVS) CYP450-related Enzyme Activity (ADME) Assay for rat CYP2B1 (AID 2283117; active = hit-call score of the fitted dose curve at least 0.9, where 1 is the maximum)
How it was run: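 Cell-free fluorescence enzyme assay, recombinant rat CYP2B1, 0.75 h after dosing. Single-concentration duplicates at 10 uM preceded concentration series (max 20 uM) for actives; acetonitrile as negative-control baseline.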

[15] = target: human CYP2A6, CYP2A6 (gene 1548) (UniProt P11509); test: NVS_ADME_hCYP2A6: NovaScreen (NVS) CYP450-related Enzyme Activity (ADME) Assay for human CYP2A6 (AID 2283099; active = hit-call score of the fitted dose curve at least 0.9, where 1 is the maximum)
Chain of human CYP2A6, CYP2A6 (gene 1548) (P11509 whole entry, looked up): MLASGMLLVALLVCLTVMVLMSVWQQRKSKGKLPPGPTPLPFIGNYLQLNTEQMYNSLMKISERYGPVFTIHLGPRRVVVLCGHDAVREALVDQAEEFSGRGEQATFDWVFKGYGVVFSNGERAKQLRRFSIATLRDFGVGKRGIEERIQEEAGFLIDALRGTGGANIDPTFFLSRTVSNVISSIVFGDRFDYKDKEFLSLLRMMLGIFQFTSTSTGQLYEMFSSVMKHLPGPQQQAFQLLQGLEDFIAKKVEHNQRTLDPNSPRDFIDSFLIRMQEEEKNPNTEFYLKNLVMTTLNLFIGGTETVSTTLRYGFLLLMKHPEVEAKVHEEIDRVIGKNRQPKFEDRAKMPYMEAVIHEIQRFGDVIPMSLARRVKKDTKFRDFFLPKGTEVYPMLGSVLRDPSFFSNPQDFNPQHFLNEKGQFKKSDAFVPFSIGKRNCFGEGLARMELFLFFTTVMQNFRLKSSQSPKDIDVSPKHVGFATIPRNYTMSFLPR
How it was run: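 Cell-free fluorescence readout of recombinant human CYP2A6 expressed in insect cells, read 0.5 h after dosing; loss of signal versus acetonitrile negative control. Primary screen in duplicate at 10 uM; actives re-run in concentration-response up to 20 uM.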

[16] = target: human CYP2C8, CYP2C8 (gene 1558) (UniProt P10632); test: NVS_ADME_hCYP2C8: NovaScreen (NVS) CYP450-related Enzyme Activity (ADME) Assay for human CYP2C8 (AID 2283104)
Chain of human CYP2C8, CYP2C8 (gene 1558) (P10632 whole entry, looked up): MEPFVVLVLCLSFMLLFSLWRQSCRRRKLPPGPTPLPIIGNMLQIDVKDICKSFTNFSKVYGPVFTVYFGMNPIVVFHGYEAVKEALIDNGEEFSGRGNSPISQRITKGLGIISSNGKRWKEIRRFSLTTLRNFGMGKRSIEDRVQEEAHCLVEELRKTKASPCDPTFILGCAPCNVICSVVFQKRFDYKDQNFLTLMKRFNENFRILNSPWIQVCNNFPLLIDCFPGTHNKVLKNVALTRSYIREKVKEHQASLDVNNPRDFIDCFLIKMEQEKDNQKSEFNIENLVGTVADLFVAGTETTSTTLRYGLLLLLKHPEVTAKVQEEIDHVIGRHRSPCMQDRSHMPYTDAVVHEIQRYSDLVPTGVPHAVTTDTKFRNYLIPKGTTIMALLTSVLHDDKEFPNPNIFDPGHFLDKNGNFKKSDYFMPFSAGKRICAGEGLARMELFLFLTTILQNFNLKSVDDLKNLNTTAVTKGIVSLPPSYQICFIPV
How it was run: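 Fluorescence readout of substrate turnover by recombinant CYP2C8 after 0.5 h, baseline acetonitrile. Single-concentration duplicate screen at 10 uM preceded singleton concentration series (max 20 uM) for compounds passing the inhibition threshold.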

Measured: AC50

Chain of E-selectin (Homo sapiens) (P16581 whole entry, looked up): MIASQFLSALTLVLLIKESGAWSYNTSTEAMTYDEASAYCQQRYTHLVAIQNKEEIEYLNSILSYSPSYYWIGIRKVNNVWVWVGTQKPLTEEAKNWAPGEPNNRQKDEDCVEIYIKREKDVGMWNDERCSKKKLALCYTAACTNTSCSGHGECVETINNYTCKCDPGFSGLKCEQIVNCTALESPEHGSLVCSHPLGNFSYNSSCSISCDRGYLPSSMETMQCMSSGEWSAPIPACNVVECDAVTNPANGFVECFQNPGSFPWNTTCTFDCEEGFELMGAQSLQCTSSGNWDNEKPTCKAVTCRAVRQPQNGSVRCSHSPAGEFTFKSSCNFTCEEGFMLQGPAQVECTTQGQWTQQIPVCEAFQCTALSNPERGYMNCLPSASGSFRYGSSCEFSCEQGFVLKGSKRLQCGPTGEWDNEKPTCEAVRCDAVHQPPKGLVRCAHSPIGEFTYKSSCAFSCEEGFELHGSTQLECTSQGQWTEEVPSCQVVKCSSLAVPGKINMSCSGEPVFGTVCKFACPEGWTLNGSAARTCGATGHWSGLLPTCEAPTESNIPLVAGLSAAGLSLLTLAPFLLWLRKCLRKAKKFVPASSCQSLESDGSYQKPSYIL

O=NN(c1ccccc1)c1ccccc1
inactive: [1] | [2] | [3] | [4] | [5] | [6] | [7]

N#Cc1ccc(N(CC(N)=O)CC(F)(F)F)cc1C(F)(F)F
inactive: [1] | [2] | [4] | [5] | [6]

Oc1ccc(Cl)cc1Cl
inactive: [1] | [2] | [3] | [4] | [5] | [6] | [7]

O=C(O)C(F)(F)C(F)(F)C(F)(F)C(F)(F)C(F)(F)F
inactive: [1] | [2] | [3] | [4] | [5] | [6] | [7]

CC(C)C(=O)OCC(C)(C)C(OC(=O)C(C)C)C(C)C (stereo not given)
active: [8] 11.6 µM | [9] 6.26 µM
inactive: [1] | [2] | [3] | [4] | [5] | [6] | [7]

O=C(O)C(F)(F)C(F)(F)C(F)(F)C(F)(F)C(F)(F)C(F)(F)C(F)(F)C(F)(F)F
active: [1] 47.6 µM | [5] 44.1 µM and 55.1 µM | [6] 55.2 µM | [7] 51 µM and 55 µM | [10] 0.643 µM
inactive: [1] | [2] | [3] | [4] | [5] | [6] | [7]

c1ccc(-c2ccccc2)cc1
inactive: [1] | [2] | [3] | [4] | [5] | [6] | [7]

CCOC(=O)C(O)(c1ccc(Cl)cc1)c1ccc(Cl)cc1
active: [1] 35.2 µM | [2] 31.7 µM | [3] 39.3 µM | [4] 33.7 µM | [5] 32.9 µM | [6] 30.9 µM | [7] 32.3 µM | [11] 0.596 µM

CN(C)c1nc(=O)n(C2CCCCC2)c(=O)n1C
inactive: [1] | [2] | [3] | [4] | [5] | [6] | [7]

ClC1=C(Cl)[C@]2(Cl)[C@@H]3[C@H]4C[C@H]([C@@H]5O[C@H]45)[C@@H]3[C@@]1(Cl)C2(Cl)Cl
inactive: [1] | [3] | [5]
active: [2] 5.87 µM | [4] 5.53 µM | [6] 7.7 µM | [7] 8.56 µM | [12] 4.45 µM

O=C(NC(=O)c1c(F)cccc1F)Nc1cc(Cl)c(OC(F)(F)C(F)F)c(Cl)c1
inactive: [1] | [2] | [3] | [4] | [5] | [6] | [7]

Clc1ccc(C(Cl)(Cl)Cl)cc1
inactive: [1] | [2] | [4] | [5] | [6] | [7]

CCNc1nc(NC(C)C)nc(SC)n1
active: [13] 4.92 µM | [11] 4.91 µM
inactive: [1] | [2] | [3] | [4] | [5] | [6] | [7]

ClC(Cl)=C(c1ccc(Cl)cc1)c1ccc(Cl)cc1
inactive: [12] | [11] | [14] | rat CYP2B1, gene 24300
active: [1] 39.2 µM | [2] 32.2 µM | [3] 36 µM | [4] 15.4 µM | [5] 34.6 µM | [6] 18.4 µM | [7] 32 µM

COc1ccc(O)c(C(C)(C)C)c1
inactive: [1] | [2] | [4] | [5] | [6] | [7] | [15] | [12]
active: [4] 20 µM | [10] 10 µM | [11] 12.1 µM

c1cc2ccc3cccc4ccc(c1)c2c34
inactive: [1] | [2] | [4] | [5] | [6] | [7]

CC(c1ccc(O)cc1)(c1ccc(O)cc1)c1ccc(O)cc1
inactive: [4]
active: [1] 25.9 µM | [2] 13.9 µM | [3] 33.8 µM | [5] 20 µM | [6] 21.6 µM | [7] 15.7 µM | [11] 1.73 µM

Oc1c(Cl)c(Cl)c(Cl)c(Cl)c1Cl
inactive: [2] | [4] | [5] | [15] | [12]
active: [1] 10.2 µM and 33.6 µM | [2] 27.3 µM | [4] 8 µM | [6] 15.8 µM and 26.9 µM | [7] 14.6 µM and 21.8 µM

CCC(C)(CC)c1cc(NC(=O)c2c(OC)cccc2OC)on1
active: [10] 2.79 µM | [11] 5.05 µM
inactive: [1] | [2] | [3] | [4] | [5] | [6] | [7] | [16]
